# According to PubChem BioAssay AID977607 (Broad Institute, 2014):
# Out of some 1,500 compounds screened, about 460 (31%) were called active. Roughly 1% stayed inconclusive and do not appear here. Not all results are given here. Entries with a potency or affinity are not part of this list. A number with no mark means an inactive call.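 Rule for the calls: active = curve reaches 40% activation over neutral controls at an AC40 no higher than the top valid tested concentration; inconclusive = no clear call, values can overlap the other calls; inactive = signal moving opposite to the expected increase, and the rest.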
# Experiment: activators of glucose-dependent insulin secretion, dose response, cell-based, INS-1E, Gaussia luciferase, luminescence, cherry-pick, set 2 (AID 977607);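 note: 0% = median of the plate neutral control wells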
# Conditions: INS-1E GLuc insulin secretion reporter, 2-3 h, active compounds read high
# [1] = at 35 µM, 100% = signal doubled over neutral wells unless noted
smiles,measurement,setting,value
Cc1ccc2c(=O)cc(C(=O)NC3CCS(=O)(=O)C3)oc2c1C (centres undefined),max activation,[1],"-12.4% [at 0.046 µM, 100% = signal doubled over neutral wells]"
Cc1ccnc(NS(=O)(=O)c2ccc(NC(=O)CCc3ccccc3)cc2)n1,max activation,[1],"33.7% [at 1.2 µM, 100% = signal doubled over neutral wells]"
COc1ccc2oc(C(=O)Nc3nnc(C)s3)c(C)c2c1,max activation,[1],"-20% [at 0.015 µM, 100% = signal doubled over neutral wells]"
CCC(=O)Nc1ccc(C(=O)N/N=C/c2cccnc2)cc1,max activation,[1],"-26.1% [at 3.8 µM, 100% = signal doubled over neutral wells]"
CCc1nc(N)nc(N)c1-c1ccc(Cl)c(N=[N+]=[N-])c1,max activation,"at 0.046 µM, 100% = signal doubled over neutral wells",-14.5%
same,max activation,"at 1.2 µM, 100% = signal doubled over neutral wells",-22.8%
Cc1ccc(-c2csc(NC(=O)CCCc3cccs3)n2)cc1,max activation,[1],"22% [at 0.42 µM, 100% = signal doubled over neutral wells]"
CCCc1nc2n[nH]c(N)c2c2c1COC(C)(C)C2,max activation,[1],19.9%
COc1ccc(CN(C)C(=O)COc2cccc(-n3cnnn3)c2)cc1OC,max activation,[1],25.6%
COc1ccccc1CNS(=O)(=O)c1cc(-c2cc(C)no2)ccc1C(C)C,max activation,[1],-29.2%
COc1ccc(-c2cc(C(=O)N3CCCCCC3)no2)cc1OC,max activation,[1],"-22% [at 3.8 µM, 100% = signal doubled over neutral wells]"
COCCNC(=O)c1ccc(N(C)S(=O)(=O)c2ccc(OC)c(OC)c2)cc1,max activation,[1],"19.5% [at 0.005 µM, 100% = signal doubled over neutral wells]"
C=CCc1cccc(/C=N/NC(=O)CCC(=O)Nc2ccc(C)cc2)c1O,max activation,[1],-34.3%
O=C(N/N=C/c1cc(Cl)ccc1O)c1ccc(Br)cc1,max activation,[1],"-24.4% [at 3.8 µM, 100% = signal doubled over neutral wells]"
Cc1nc2ccccc2c(=O)n1/N=C/c1ccc(N(C)C)cc1,max activation,[1],"-10.6% [at 1.2 µM, 100% = signal doubled over neutral wells]"
CCc1nc2c(OCCC3CCCCC3)cccn2c1N(C)C(=O)c1ccco1,max activation,[1],-35%
Cc1ccccc1CN(C)Cc1cc(=O)oc2c(C)c(C)ccc12,max activation,[1],-33.3%
O=C(c1ccccc1)N(C(=O)c1ccccc1)N1CCCC1,max activation,[1],"28.2% [at 0.046 µM, 100% = signal doubled over neutral wells]"
O=C(O)CCN1c2ccccc2Sc2ccccc21,max activation,[1],"-23% [at 3.8 µM, 100% = signal doubled over neutral wells]"
O=C(CCc1ccccc1)NNC(=O)COc1ccccc1Cl,max activation,[1],"22.3% [at 0.42 µM, 100% = signal doubled over neutral wells]"
COc1ccc(/C=N/Nc2ncnc3c2[nH]c2ccccc23)c(OC)c1OC,max activation,[1],"-28.4% [at 0.005 µM, 100% = signal doubled over neutral wells]"
c1ccc2c(N3CCCCC3)nc(N3CCCC3)nc2c1,max activation,[1],34.7%
O=S(=O)(N1CCOCC1)n1c(Cc2ccccc2)nc2ccccc21,max activation,[1],"-18.5% [at 0.046 µM, 100% = signal doubled over neutral wells]"
CCOC(=O)C1CCCN(C(=O)c2cccnc2Oc2ccccc2)CC1 (centres undefined),max activation,[1],"48.6% [at 1.2 µM, 100% = signal doubled over neutral wells]"
COc1ccc(CCNCc2cc3ccc(C)cc3[nH]c2=O)cc1OC,max activation,[1],"20.9% [at 11 µM, 100% = signal doubled over neutral wells]"
COC(=O)[C@]1(Cc2ccccc2)N[C@H](CN(C)C(=O)Nc2ccc(C)cc2)[C@@H]2C(=O)N(C)C(=O)[C@@H]21,max activation,[1],"-13.8% [at 11 µM, 100% = signal doubled over neutral wells]"
O=C(Nc1ccc(S(=O)(=O)N2CCOCC2)cc1)c1ccc(=O)[nH]c1,max activation,[1],"-14.6% [at 0.046 µM, 100% = signal doubled over neutral wells]"
O=C(NCc1ccc(Cl)cc1)c1cc(=O)[nH]c2ccc(S(=O)(=O)N3CCOCC3)cc12,max activation,[1],"27.5% [at 0.005 µM, 100% = signal doubled over neutral wells]"
CCN(Cc1ccccc1)S(=O)(=O)c1ccccc1Br,max activation,[1],-30.7%
CC/C(O)=C1\C(=O)CC(C)(C)CC1=Nc1ccccc1C,max activation,[1],"-12.4% [at 0.046 µM, 100% = signal doubled over neutral wells]"
CCCC(=O)Nc1ccc(N2CCN(S(C)(=O)=O)CC2)cc1,max activation,[1],"-16% [at 11 µM, 100% = signal doubled over neutral wells]"
CCc1onc(C)c1C(=O)Nc1ccc(N2CCOCC2)cc1,max activation,[1],"-20.7% [at 11 µM, 100% = signal doubled over neutral wells]"
CCn1c(C)nc2cc(S(=O)(=O)C(F)(F)F)ccc21,max activation,[1],"-18% [at 0.135 µM, 100% = signal doubled over neutral wells]"
COC(=O)c1scc(C)c1NC(=O)CC1NCCNC1=O (centres undefined),max activation,[1],"-9.21% [at 0.0016 µM, 100% = signal doubled over neutral wells]"
O=C(O)c1ccc(S(=O)(=O)NCc2ccc3c(c2)OCO3)cc1,max activation,[1],"-14.4% [at 0.42 µM, 100% = signal doubled over neutral wells]"
O=C(c1ccc2c(c1)OCO2)N1CCN(S(=O)(=O)c2ccccc2)CC1,max activation,[1],"-16.9% [at 0.42 µM, 100% = signal doubled over neutral wells]"
COc1ccc(S(=O)(=O)N(C)c2ccc(C(=O)NCC3CCCO3)cc2)cc1OC (centres undefined),max activation,[1],"-7.27% [at 1.2 µM, 100% = signal doubled over neutral wells]"
COC(=O)COc1ccc(C)cc1-n1nc2ccccc2n1,max activation,[1],22.5%
CC(=O)c1cccc(Nc2ncnc3ccc(Br)cc23)c1,max activation,[1],"-20.3% [at 0.0016 µM, 100% = signal doubled over neutral wells]"
COc1cccc(-c2nnn(CC(=O)O)n2)c1,max activation,[1],-16%
CCOc1cc(C(=O)N(C)CC(=O)Nc2cccc3ccccc23)ccc1OC,max activation,[1],"18.1% [at 11 µM, 100% = signal doubled over neutral wells]"
CN(C)S(=O)(=O)c1cccc(-c2csc(N/N=C/c3ccco3)n2)c1,max activation,[1],"-17.2% [at 3.8 µM, 100% = signal doubled over neutral wells]"
CCc1cccc(NC(=O)C2CCCN2S(=O)(=O)c2ccc3c(c2)n(C)c(=O)c(=O)n3C)c1 (centres undefined),max activation,[1],-17.8%
CCOc1cc(OCC)cc(C(=O)Nc2cccnc2)c1,max activation,[1],"14.6% [at 1.2 µM, 100% = signal doubled over neutral wells]"
C=C1[C@@H](O)[C@H](CC(C)C)N(Cc2ccccc2Br)S1(=O)=O,max activation,[1],-22.8%
COc1ccc(-n2c(-c3ccc(Cl)cc3)c[nH]c2=S)cc1,max activation,[1],14.5%
CCCOc1ccc(/C=N/NC(=O)C(=O)Nc2ccccn2)cc1,max activation,[1],19.6%
CC(C)CCC(O)(CCC(C)C)C(=O)NN1CCCCC1,max activation,[1],"26.3% [at 0.015 µM, 100% = signal doubled over neutral wells]"
O=c1cc(Cl)[nH]c(=O)n1Cc1ccccc1,max activation,[1],"-18% [at 0.135 µM, 100% = signal doubled over neutral wells]"
Cc1ccc(NC(=O)c2ccccc2-c2ccccc2C(=O)O)cc1C,max activation,[1],"-15.4% [at 0.046 µM, 100% = signal doubled over neutral wells]"
Cc1cc(C(=O)Nc2cccc(O)c2)c(C)o1,max activation,[1],"50.1% [at 0.135 µM, 100% = signal doubled over neutral wells]"
CCCn1nc(C(=O)NC2CC2)c2ccccc2c1=O,max activation,[1],"-11.7% [at 0.135 µM, 100% = signal doubled over neutral wells]"
CCCn1nc(C(=O)NC2CCCC2)c2ccccc2c1=O,max activation,[1],"14.9% [at 0.135 µM, 100% = signal doubled over neutral wells]"
CCNc1nc(C)nc2c1oc1ccccc12,max activation,[1],"20.6% [at 11 µM, 100% = signal doubled over neutral wells]"
CC(C)Oc1cccc(C(=O)C2CCCN(C(=O)CCc3cnn(C)c3)C2)c1 (centres undefined),max activation,[1],"-16.9% [at 0.0016 µM, 100% = signal doubled over neutral wells]"
CCCCCCc1cc2cc(C(=O)Nc3cccc(OC)c3)c(=O)oc2cc1O,max activation,[1],"-54.3% [at 1.2 µM, 100% = signal doubled over neutral wells]"
Cc1ccnc(NC(=O)Nc2ccc(Br)cc2Cl)c1,max activation,[1],"-16.6% [at 0.0016 µM, 100% = signal doubled over neutral wells]"
COc1ccc(Cl)cc1C(=O)Nc1cccc(-c2ccc3nncn3n2)c1,max activation,[1],"-16.9% [at 0.015 µM, 100% = signal doubled over neutral wells]"
COCCn1c(=O)[nH]c2cc(C(=O)Nc3cc(OC)c(OC)c(OC)c3)ccc2c1=O,max activation,[1],"-21.3% [at 11 µM, 100% = signal doubled over neutral wells]"
